Shown is part of a subset that was picked to be rich in hits.
AMA1-RON2 inh: inhibitors of Plasmodium falciparum AMA1-RON2 interaction. AlphaScreen AMA1-biotinylated RON2 peptide binding. actives 0.2% (n = 360,000). Potency, µM (titrated, usually from 58.2 µM), for the others: top-dose activity change, negative = inhibition, hits mostly inhibitors; active = well fitted inhibition curve with a large enough effect; inconclusive = small, poorly fitted or top-dose-only effect; inactive = no such curve, though single readings can be large or run the other way;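 note: potency is the fitted concentration of half-maximal effect; 0% = vehicle wells and -100% = peptide control; nearly all actives have a fitted effect of over 45% in size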
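AMA1 (3D7) with his tag at 25 nM final met compounds first, then biotinylated RON2 peptide at 25 nM; detection used donor plus acceptor beads, 10 µg/mL apiece, read by AlphaScreen after 30 min at room temperature.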
CHX counter: counter-screen hit for Shiga toxin inhibitors, cycloheximide. cell reporter, cycloheximide protein synthesis inhibition counterscreen. max response, %. actives 12% (n = 300,000); in the data active = max response mostly above about 13%, no sharp cut-off; inactive = mostly below about 14%; note: read at 38.3 µM for the half of the compounds with a filed dose; 0% is about no effect
LASV entry inh: Lassa virus entry inhibition; Potency, µM (top dose mostly 37.9 µM), without a hit: top-dose activity change, negative = inhibition, actives largely listed as inhibitors; actives 1.2% (n = 300,000); Lassa virus pseudotype entry inhibition, cell reporter; calls by dose curve; tested in HEK293 cells; note: potency is the fitted concentration of half-maximal effect; % is set by controls: 0 for no effect and ±100 for the full control effect; nearly all actives have a fitted effect of over 50% in size
Shiga inhibitor: Shiga toxin inhibition; Vero cells, Shiga toxin protein synthesis inhibition reporter; inhibition, % at 38.7 µM; AID 2315; actives 9.2% (n = 290,000); in the data active = inhibition mostly above about 28%, no sharp cut-off; inactive = mostly below about 43%; note: 0% is about no effect
MARV entry inh: inhibitors of Marburg virus binding or cell entry | Potency, µM (doses to about 37.8 µM), inactives show at the highest dose activity change, negative = inhibition, most hits filed as inhibitors | actives 1.8% (n = 300,000) | Marburg virus pseudotyped entry inhibition, cell reporter | AID 540276; calls by dose curve; tested in HEK293 cells; note: potency is the fitted concentration of half-maximal effect; % is set by controls: 0 for no effect and ±100 for the full control effect
* marks the source's active call; other numbers are inactive results; i = inactive; ? = inconclusive; . = not tested or not shown; [ ] = dose if it differs, or a comment.

SMILES	AMA1-RON2 inh	CHX counter	LASV entry inh	Shiga inhibitor	MARV entry inh
C#CCNC(=O)c1cc2c(Br)ccc(Br)c2nc1N	-13%	.	.	.	.
Cc1cccc(S(=O)Cc2ccc(C(=O)NC3CCCCCC3)o2)c1 (stereo not given)	.	.	-20%[46.1 µM]	.	.
CCN(CC)c1ccc(C(=C2C=CC(=[N+](CC)CC)C=C2)c2ccccc2)cc1	11µM*	-20	0.56µM*	-25	?
N#Cc1nc(-c2cccs2)oc1NCc1ccco1	1%	18*	12%	28	14%
N#Cc1cccc(NCC(=O)Nc2ccc3c(c2)OCCO3)c1	-4%	27*	?	63*	?
O=C(c1ccc(Cl)cc1)c1cnc(-c2ccccc2)s1	?	0	2%	15	3%
COc1ccc(OC)c(S(=O)(=O)NC(=O)C2(C)CCN2C(=O)C2(c3ccc(Cl)cc3)CC2)c1 (stereo not given)	-2%	.	.	.	.
O=C(COc1ccccc1)Nc1ccc(Cl)cc1Cl	.	53*	.	93*	.
O=C(c1ccc(S(=O)(=O)NCc2ccco2)cc1)N1CCN(c2ccc(F)cc2)CC1	-9%	.	.	.	.
CCn1c2ccc(C)cc2c2nnc(SCCN3CCOCC3)nc21	27%	-2	?	-31	?
C/C(=N\Nc1ccc(S(N)(=O)=O)cc1[N+](=O)[O-])c1cccnc1	-4%	-7	.	2	-19%[46.1 µM]
Cc1ccc(C(=O)Nc2cc3ccccc3oc2=O)cc1	-7%	29*	2.8µM*	32	?
CCOc1ccccc1C(=O)N[C@H](C(=O)OCc1cc(=O)oc2cc(C)ccc12)C(C)C	4%	26*	-10%	17	?
O=C(N/N=C/c1ccc(Cl)cc1)Nc1ccccc1	2%	39*	?	50*	?
CC(C)c1ccc(-c2nc(N3CCOCC3)[nH]c(=O)c2C#N)cc1	-12%	5	-1%	-19	-28%
O=C(NCCc1c[nH]c2ccccc12)c1ccco1	0%	18*	.	26	.
COc1cccc(NS(=O)(=O)c2ccc3[nH]cc(C(=O)NC4CCCCC4)c(=O)c3c2)c1	.	.	-7%[46.1 µM]	.	?
COc1ccccc1NC(=O)COc1ccc2c(c1)OCO2	0%	25*	.	70*	.
CCN1C(=O)[C@@H]2[C@H]3[C@H](O)[C@H](O)CC(=NO[C@@H](C)c4cn([C@H](CO)Cc5ccccc5)nn4)[C@@H]3CC[C@H]2C1=O	.	.	?	.	-3%[14.2 µM]
COCCCNC(=S)N/N=C/c1ccc(OC)cc1	34%	10*	-12%	13	?
CCOC(=O)C1=C(C)N(C[C@@H]2CC[C@@H](Cc3ccc(-c4ccccc4)cc3)O2)C(=O)NC1c1cccc([N+](=O)[O-])c1 (stereo not given in full)	-7%	.	.	.	.
CCN1C(=NCC(C)C)NC(c2cccc(F)c2)C(C(=O)OC)=C1C (stereo not given)	.	.	.	.	-5%[14.2 µM]
Cc1ccsc1/C=N/NC(=O)CO	4%	-4	.	-4	.
CC(CCCC(C)(C)O)NC(=O)c1ccc2oc(CCc3ccccc3)nc2c1 (stereo not given)	-5%	14*	.	9	.
C=CCNC(=O)[C@H]1C=C(OC)C(=O)C[C@H]2c3ccccc3C[C@]12C	.	.	.	.	-22%[14.2 µM]
SMILES	AMA1-RON2 inh	CHX counter	LASV entry inh	Shiga inhibitor	MARV entry inh
Cc1cccnc1CN1CCN(C(=O)CCc2nnc(CCc3ccccc3)o2)CC1	73%	25*	2%[46.1 µM]	74*	?
CCC/C(=N\NC(=O)c1ccco1)c1ccc(Cl)s1	23%	22*	.	19	.
CCCCc1nn2c(=O)cc(COC(=O)c3ccc(NC(=O)C4CCCCC4)cc3)nc2s1	.	.	7%[46.1 µM]	.	.
S=C(Nc1ccc2nsnc2c1)NC1CCCCC1	47%	59*	-1%	88*	?
NC(=O)C1CCN(C(=O)CN2C(=O)c3ccccc3S2(=O)=O)CC1	5%	-2	-2%	-14	3%
Cc1c(NC(=O)c2nc3ccccc3nc2N2CCCCC2)cccc1[N+](=O)[O-]	.	.	-12%[46.1 µM]	.	-4%[46.1 µM]
COc1ccccc1CC(=O)Nc1nc(-c2ccc(F)c(F)c2)cs1	-7%	26*	?	44*	?
CC(C)NCC(O)Cn1c2c(c3ccccc31)CCc1c-2cnn1-c1ccccc1 (stereo not given)	-12%	-9	7.1µM*	-28	?
COC(=O)c1ccc(NC(=O)CSc2nc(=O)cc(N)n2-c2ccccc2)cc1	11%	-2	.	-3	.
O=C(/C=C/c1ccccc1)Nc1nc2n(n1)C(c1ccc(F)cc1)C=C(c1ccccc1)N2 (stereo not given)	.	.	-29%[46.1 µM]	.	5%[46.1 µM]
Cc1ncoc1C(=O)N1CCCC(CCC(=O)NCc2ccccc2F)C1 (stereo not given)	30%	-1	?	0	?
COc1cc(/C=N/NC(=O)CN(Cc2ccccc2)S(=O)(=O)c2ccc3c(c2)OCCO3)ccc1O	8%	0	?	-10	36%
